sEH activator: soluble epoxide hydrolase (human) activation; P34913; purified human sEH enzymatic activity, activator screen; activation, % at 2 µM; 0.04% of 91,000 active; AID 717; in the data active = activation above about 37%
CYP2C19 act: cytochrome P450 2C19 (human) activation; 96,000 tested, under 10 active; recombinant CYP2C19, luciferin-H EGE luminescence; active compounds read high; 0 = fully inhibited enzyme, 1 = untreated enzyme; activation factor at 5 µM; P33261;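 active = activation factor of at least 2 at 5 µM in the primary screen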;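 also: 0 = wells with 2.5 mM tranylcypromine and 1 = vehicle-only wells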
CYP2C19 inhib: inhibitors of human CYP2C19; P33261; CYP2C19 Supersomes, luciferin-H EGE luminescence, 30 min; inhibition, % at 5 µM; 21% of 96,000 active; AID 778;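 active = CYP2C19 inhibition above a set limit at 5 µM in the primary screen, cut at about 50% in these data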;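 also: plate controls were negative control wells for no effect and 2.5 mM tranylcypromine positive control for full effect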
CYP2C9 activ: activators of human CYP2C9. P11712. recombinant CYP2C9, luciferin-H conversion, luminescence; active compounds read high; factor 1 = untreated enzyme, 0 = blocked. activation factor at 5 µM. 1.4% of 96,000 active;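 active = activation factor of 2 or more for CYP2C9 at a 5 µM dose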;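 also: 0 = sulfaphenazole-blocked wells and 1 = vehicle-only wells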
Target sequence (P11712 whole entry, looked up): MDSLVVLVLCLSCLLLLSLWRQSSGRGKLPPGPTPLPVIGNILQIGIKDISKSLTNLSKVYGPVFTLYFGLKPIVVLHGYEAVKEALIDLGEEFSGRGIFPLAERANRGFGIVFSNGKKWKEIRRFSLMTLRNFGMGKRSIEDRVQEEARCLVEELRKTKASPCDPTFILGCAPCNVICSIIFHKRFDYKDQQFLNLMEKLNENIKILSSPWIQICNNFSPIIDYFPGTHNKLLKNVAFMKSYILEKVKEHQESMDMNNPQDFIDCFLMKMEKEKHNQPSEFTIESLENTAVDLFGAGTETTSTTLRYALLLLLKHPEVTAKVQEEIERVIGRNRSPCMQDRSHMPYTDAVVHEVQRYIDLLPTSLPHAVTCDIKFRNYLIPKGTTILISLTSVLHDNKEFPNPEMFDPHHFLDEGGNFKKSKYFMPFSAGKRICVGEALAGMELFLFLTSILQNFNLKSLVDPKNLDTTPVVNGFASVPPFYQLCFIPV
sEH inhibitor: inhibitors of human soluble epoxide hydrolase; P34913; recombinant human sEH enzymatic activity assay; inhibition, % at 2 µM; 0.34% of 91,000 active; in the data active = inhibition above about 80%
CYP2C9 inh: inhibitors of human CYP2C9. P11712. CYP2C9 Supersomes, luciferin-H conversion, luminescence. inhibition, % at 5 µM. 20% of 96,000 active. AID 777;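 active = blocking of liver enzyme CYP2C9 beyond about 50% at 5 µM, limit read from the data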
* = called active by the depositor; · = no result shown. Only some compounds are listed: those with a hit (about 27% of all), similar ones and a draw of the others.

SMILES	sEH activator	CYP2C19 act	CYP2C19 inhib	CYP2C9 activ	sEH inhibitor	CYP2C9 inh
Nc1ccc(CCS(N)(=O)=O)cc1	11	1	-1	1.1	-10	-6
Cc1ccc(NC(=O)CSCC(=O)Nc2ncc3c(n2)CC(c2ccco2)CC3=O)cc1 (centres undefined)	-14	0.8	25	0.4	12	62*
CCCNC(=S)N1CCC(NC(=O)C2CCCCC2)CC1	0	1.2	-18	1.3	1	-26
Cc1onc(C(=O)/C=C/N(C)C)c1C(=O)Nc1nccs1	6	0.9	9	0.9	-3	13
O=C(O)C1C2CCC(C2)C1C(=O)NCCCn1ccnc1 (centres undefined)	·	0.2	79*	0.5	·	52*
COc1ccc(-c2nc(CCNC(=O)c3ccco3)cs2)cc1OC	0	0.7	33	0.5	-1	54*
C=CCn1c(SCC(=O)c2ccc(CNC(C)=O)o2)nc2ccccc2c1=O	-2	0.8	24	0.6	3	40
N=c1n(CCN2CCOCC2)c2ccccc2n1Cc1ccccc1Br	4	1	0	1	-3	0
CCOc1cc(C#N)c(NC(=O)Cn2nnc3ccccc32)cc1OCC	-1	1.1	-8	0.9	3	12
Cc1cccc(-n2c(C)nc3sccc3c2=O)c1	-7	0.6	42	1	8	2
O=c1[nH]c(Cc2cccs2)nc2ccccc12	-6	0.9	13	0.9	8	5
O=C1C(N2CCOCC2)=C(n2nnc3ccccc32)C(=O)c2ccccc21	4	0	100*	0.1	-1	90*
CCOc1ccccc1NC(=O)c1c(NC(=O)CNCc2ccco2)sc2c1CCC2	·	1	4	0.8	·	16
Cc1ccc2occ(C(c3nnnn3Cc3ccccc3)N3CCOCC3)c(=O)c2c1 (centres undefined)	1	0.7	31	0.7	-3	28
Cn1c2ccccc2c(=O)c2c(=O)n(C3CCCCC3)c(-c3cccs3)nc21	0	0.7	31	0	2	95*
CC1C2=C(CCCC2=O)N(c2cccc3ccccc23)C2=C1C(=O)CCC2	18	·	·	·	-18	·
CC(NC(=O)c1ccco1)C(c1cccs1)N1CCN(c2ccc(F)cc2)CC1 (centres undefined)	-9	0.7	28	0.7	12	32
Cc1cc(C)cc(NC(=O)C2CCCN2C(=O)Oc2ccccc2)c1 (centres undefined)	10	0.3	66*	0.3	-8	67*
CCCCOc1ccccc1C(=O)NCCCC(=O)O	13	1	4	0.6	-11	38
O=c1cc(-c2ccccc2F)oc2ccccc12	10	·	·	·	-7	·
N#Cc1cccc(NC(=O)N2CCC(c3nc4c(nnn4Cc4cccc(Cl)c4)c(=O)[nH]3)CC2)c1	5	1.2	-18	1.2	-3	-18
COc1cc(Sc2ccc(C)cc2)c(OC)cc1N	19	0.3	68*	0.6	-21	35
COc1ccc(OC)c(-n2c(SCC(=O)NCc3ccco3)nnc2-c2c[nH]c3ccccc23)c1	6	0.6	39	0.3	-8	66*
COC(=O)c1cccnc1NC(=S)NNC(=O)c1ccccc1	4	1.1	-6	0.9	-5	12
Cn1c(Cc2ccc3c(c2)OCO3)nnc1SCC(=O)N1CCc2ccccc2C1	-4	0.6	42	0.9	3	11
SMILES	sEH activator	CYP2C19 act	CYP2C19 inhib	CYP2C9 activ	sEH inhibitor	CYP2C9 inh
CC(C)C(NC(=O)C1CCC(C(C)(C)C)CC1)C(=O)NCc1cccnc1 (centres undefined)	0	0.5	52*	0.5	-1	51*
CC(=O)N1CCc2ccc(C(=O)CN3CCN(c4cccc(C)c4C)CC3)cc21	-14	1	-4	1	16	0
COc1ccc2c(-c3ccccc3)cc(N3CCOCC3)nc2c1	14	1	-1	0.8	-13	24
CCOc1ccc2nc(Cl)c(/C=C/C(=O)c3ccco3)cc2c1	8	0.7	33	0.5	-5	53*
O=C(O)COc1ccc(-c2nnn(Cc3ccccc3F)n2)cc1	-1	1.2	-19	1.1	5	-7
Cc1cc(NC(=O)CCNS(=O)(=O)c2cc(Br)cnc2N)ccc1Br	-18	0.7	30	0.6	16	41
COc1ccc2c(c1OC)C(=O)NC(C)=C(C(=O)OC(C)(C)C)C2O (centres undefined)	1	0.2	81*	0.4	-3	56*
CCOC(=O)c1sc(NC(=O)CSc2nnnn2-c2ccc(C)cc2)c(C(=O)OCC)c1C	2	0.5	48	0.2	-4	80*
Cc1cc(C)nc(NS(=O)(=O)c2ccc(NC(=O)CCN3C(=O)c4ccccc4C3=O)cc2)n1	·	1	0	0.9	·	7
CCOc1cc2[nH]c(=O)n(CCC(=O)NCCc3ccccc3)c(=O)c2cc1OCC	12	0.9	12	0.6	-14	44
Cc1ccc(NC(=O)CC2Oc3ccccc3NC2=O)c(C)c1 (centres undefined)	·	0.9	12	1.2	·	-18
CC(C)Sc1nc2c(c(=O)n(C)c(=O)n2C)n1C	-13	0.2	78*	0.8	12	18
CCc1nnc(NC(=O)CSc2nccn2-c2cc(C)cc(C)c2)s1	10	0.9	13	0.4	-6	58*
COC(=O)c1cc(Br)ccc1-c1ccc(/C=N/n2nnnc2N)o1	1	0.4	56*	0.6	-1	38
Cc1cccc(OCCn2c(CCCO)nc3ccccc32)c1	7	0.1	91*	0.3	-7	68*
Cc1cccc(N(C(=O)CNC(=O)c2ccco2)C(C(=O)NC2CCCC2)c2cccnc2)c1 (centres undefined)	-13	1.1	-6	1	12	-5
Clc1ccc2nc(C3CCN(Cc4nnnn4C4CCCCC4)CC3)[nH]c2c1	-18	·	·	·	18	·
O=S(=O)(Nc1ccc(N2CCOCC2)cc1)c1cccs1	-4	0.1	90*	0.5	4	46
COc1ccc(C2C=C(c3ccc(C)cc3)Nc3ncnn32)cc1 (centres undefined)	16	0.7	28	0.7	-13	34
CN(c1ccccc1)S(=O)(=O)c1ccc(C(=O)OCC(=O)NCc2ccco2)cc1	-11	0	97*	0.1	11	94*
CCOCc1nnc(NC(=O)CSc2ccccc2)s1	0	0.5	49	0.5	0	51*
CS(=O)(=O)N(CC(=O)Nc1ccccc1Sc1ccccc1)c1cccc(Br)c1	1	0.9	14	0.3	1	66*
Cc1occc1-c1nnc(SCC(=O)Nc2ccc3c(c2)OCO3)n1CC1CCCO1 (centres undefined)	-5	0.5	48	0.4	5	60*
CCN(CC)c1ccc(/C=C(/C#N)c2nc3ccc(C)cc3[nH]2)c(OC(C)C)c1	5	0.4	60*	0.3	-7	72*
CCCCCNC(=O)c1ccccc1SC	-6	0.4	59*	1.3	4	-29
COC(=O)CSc1nc(C(C)C)nc2ccccc12	7	0.2	80*	0.6	-9	43
C=CCn1c(SCC(=O)NCC(=O)OCC)nnc1-c1cccc(OC)c1	4	1	1	1.1	-6	-7
Cc1c(C(=O)NCCN2CCOCC2)oc2ccc(S(=O)(=O)N3CCCCCC3)cc12	·	0.9	10	0.7	·	27
